In PubChem BioAssay one finds growth inhibition, inhibition and outcome data, which are given here for 20 compounds.

Unmarked numbers belong to inactive results. For some of these results: Measured potencies and affinities stand elsewhere. Activity calls are given as the source filed them. Unless noted, the rule behind the calls is not given here.

A short description of assay [1]: antimalarial activity against Dd2 strain (AID 2302;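 active = growth inhibition above 50% at the single 2 µM test dose, taken to imply half-maximal potency below 2 µM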;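 note: 0% = DMSO untreated growth and 100% = chloroquine plus artemisinin killed control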). The settings on record: P. falciparum Dd2 in RBCs, LDH growth readout, 72 h; at 2 µM; hits give high values.
A short description of assay [2]: HepG2 cytotoxicity, primary screen, cytotoxicity control for P. falciparum antimalarial project, cell-based, ATP luminescence (AID 2303;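 active = inhibition above 50%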;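 note: 0% = DMSO wells and 100% = digitonin-killed cells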). The settings on record: HepG2 viability, 24-48 h, at 10 µM, hits give high values.
The target of assay [3] is L-lactate dehydrogenase (Plasmodium falciparum (isolate CDC / Honduras)) (UniProt Q27743). Put plainly: PfLDH activity inhibition – cell lysate, 3D7 strain, counter-screen for P. falciparum growth inhibition project (AID 2304).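 Note: 0% = vehicle and 100% = reference inhibitor.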 The note with it: P. falciparum 3D7 crude extract, LDH APAD/NBT absorbance; at 2 µM; hits give high values.
Assay [4] in a line: inhibition of 3D7 malaria parasite growth – strain 3D7 (AID 2306).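 Note: 0% = DMSO wells and 100% = chloroquine plus artemisinin control wells.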 The note with it: P. falciparum 3D7 erythrocytic growth, LDH absorbance, 72 h; at 2 µM; hits give high values.
The target in assay [5] is Calcium-dependent protein kinase 1 (Plasmodium falciparum (isolate 3D7)) (UniProt P62344). Put plainly: PfCDPK1 kinase inhibitors, biochemical, TCAMS library (AID 1159585; cut-off not given, nearly all actives have IC50 up to about 0.98 µM;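 note: inhibitors leave more ATP so luminescence rises with inhibition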). The settings on record: recombinant PfCDPK1, Kinase-Glo ATP depletion luminescence. In general terms: Kinase-Glo reads ATP consumption through a luciferase reaction.
The target in assay [6] is Plasmodium falciparum protein kinase 6 (PK6, PF3D7_1337100) (UniProt Q8IDW1). Put plainly: PfPK6 kinase inhibitors, biochemical, TCAMS library (AID 1159586). The note with it: recombinant PfPK6, Kinase-Glo ATP depletion luminescence.
The target in assay [7] is Protein kinase 7 (PK7), Plasmodium falciparum 3D7 (PF3D7_0213400) (UniProt Q7YTF7). In words: inhibition of Plasmodium PK7 catalytic activity – biochemical, TCAMS antimalarial set, Kinase-Glo luminescence (AID 1159587). The settings on record: recombinant PfPK7, Kinase-Glo ATP depletion luminescence.
The target of assay [8] is Calcium-dependent protein kinase 4 (Plasmodium falciparum (isolate 3D7)) (UniProt Q8IBS5). In words: PfCDPK4 kinase inhibitors, biochemical, TCAMS library (AID 1159588; cut-off not given, nearly all actives have IC50 up to about 0.91 µM). The settings on record: recombinant PfCDPK4, Kinase-Glo ATP depletion luminescence.

For orientation: inhibition means the change of the read-out against control, counted positive when it falls.

Chain of Calcium-dependent protein kinase 1 (Plasmodium falciparum (isolate 3D7)) (P62344 whole entry, looked up): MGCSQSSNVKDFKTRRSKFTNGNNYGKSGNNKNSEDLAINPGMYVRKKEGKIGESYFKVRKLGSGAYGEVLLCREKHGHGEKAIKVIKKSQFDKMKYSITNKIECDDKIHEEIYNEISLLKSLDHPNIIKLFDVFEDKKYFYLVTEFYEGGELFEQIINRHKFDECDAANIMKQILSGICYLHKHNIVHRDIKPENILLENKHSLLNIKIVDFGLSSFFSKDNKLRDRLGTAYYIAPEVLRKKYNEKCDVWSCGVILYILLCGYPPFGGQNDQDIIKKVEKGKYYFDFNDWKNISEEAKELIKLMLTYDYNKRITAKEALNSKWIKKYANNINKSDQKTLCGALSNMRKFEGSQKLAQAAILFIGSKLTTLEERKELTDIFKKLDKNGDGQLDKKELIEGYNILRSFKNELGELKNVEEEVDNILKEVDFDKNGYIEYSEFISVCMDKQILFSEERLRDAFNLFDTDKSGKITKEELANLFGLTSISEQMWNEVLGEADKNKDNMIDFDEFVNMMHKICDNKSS
Chain of Calcium-dependent protein kinase 4 (Plasmodium falciparum (isolate 3D7)) (Q8IBS5 whole entry, looked up): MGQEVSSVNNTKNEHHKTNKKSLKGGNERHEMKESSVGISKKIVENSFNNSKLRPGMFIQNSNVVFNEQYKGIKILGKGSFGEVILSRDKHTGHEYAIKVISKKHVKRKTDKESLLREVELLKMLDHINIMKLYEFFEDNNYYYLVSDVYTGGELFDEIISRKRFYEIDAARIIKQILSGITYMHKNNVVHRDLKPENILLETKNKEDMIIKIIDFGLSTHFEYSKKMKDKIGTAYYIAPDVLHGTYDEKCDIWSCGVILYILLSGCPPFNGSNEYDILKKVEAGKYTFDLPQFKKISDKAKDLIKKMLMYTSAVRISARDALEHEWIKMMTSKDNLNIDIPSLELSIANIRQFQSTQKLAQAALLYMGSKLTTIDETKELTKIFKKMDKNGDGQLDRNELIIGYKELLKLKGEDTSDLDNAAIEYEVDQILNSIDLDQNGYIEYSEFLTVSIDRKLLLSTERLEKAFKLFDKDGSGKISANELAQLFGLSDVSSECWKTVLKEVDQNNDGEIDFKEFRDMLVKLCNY
Chain of L-lactate dehydrogenase (Plasmodium falciparum (isolate CDC / Honduras)) (Q27743 whole entry, looked up): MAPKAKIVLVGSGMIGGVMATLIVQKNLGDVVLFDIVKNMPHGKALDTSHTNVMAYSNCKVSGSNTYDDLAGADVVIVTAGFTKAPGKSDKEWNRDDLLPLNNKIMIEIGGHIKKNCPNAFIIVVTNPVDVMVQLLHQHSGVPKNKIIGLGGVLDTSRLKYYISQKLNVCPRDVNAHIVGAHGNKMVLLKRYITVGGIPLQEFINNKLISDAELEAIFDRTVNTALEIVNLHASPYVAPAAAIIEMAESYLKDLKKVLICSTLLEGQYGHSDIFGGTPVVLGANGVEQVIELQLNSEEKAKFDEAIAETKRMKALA
Chain of Plasmodium falciparum protein kinase 6 (PK6, PF3D7_1337100) (Q8IDW1 1-305): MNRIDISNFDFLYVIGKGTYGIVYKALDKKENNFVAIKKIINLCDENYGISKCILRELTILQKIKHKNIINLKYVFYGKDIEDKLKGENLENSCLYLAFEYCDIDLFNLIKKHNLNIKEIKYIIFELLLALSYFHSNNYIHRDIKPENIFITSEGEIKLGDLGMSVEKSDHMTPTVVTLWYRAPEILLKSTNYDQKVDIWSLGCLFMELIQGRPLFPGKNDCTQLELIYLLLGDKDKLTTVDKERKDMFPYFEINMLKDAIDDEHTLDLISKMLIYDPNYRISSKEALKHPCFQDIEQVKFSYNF
Chain of Protein kinase 7 (PK7), Plasmodium falciparum 3D7 (PF3D7_0213400) (Q7YTF7 1-343): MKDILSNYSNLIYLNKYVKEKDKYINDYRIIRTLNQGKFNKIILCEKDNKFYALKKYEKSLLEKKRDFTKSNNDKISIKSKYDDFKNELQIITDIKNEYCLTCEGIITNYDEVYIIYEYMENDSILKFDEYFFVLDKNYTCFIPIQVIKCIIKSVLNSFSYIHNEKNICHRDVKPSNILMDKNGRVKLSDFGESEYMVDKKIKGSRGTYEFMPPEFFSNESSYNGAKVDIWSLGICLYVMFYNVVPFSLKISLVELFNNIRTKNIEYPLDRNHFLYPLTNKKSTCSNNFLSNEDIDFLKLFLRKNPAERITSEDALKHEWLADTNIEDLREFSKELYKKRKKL

For the compound `Cc1ccc(N2C(N)=NC(N)=NC2(C)C)cc1Cl`, the growth inhibition in assay [1] is 77% (active); in assay [4] it was 90% (active). The figures for the inhibition in assay [2] and in assay [3] were 66% (active) and -4%, respectively. Moreover, the outcome in assay [5], in assay [6], in assay [7] and in assay [8] was inactive.
Regarding `COc1ccccc1C1CCN(C2CCC(NC(=O)/C=C/c3cc(C(F)(F)F)cc(C(F)(F)F)c3)CC2)CC1` (stereo not given), the figures for the growth inhibition in assay [1] and in assay [4] were 21% and 92% (active), respectively. Moreover, the inhibition in assay [2] was 31%; in assay [3] it was -4%. Also, the result in assay [5], in assay [6], in assay [7] and in assay [8] was inactive.
Consider `COC(=O)c1cc(NC(=O)Nc2ccc(Cn3ncc(N4CCCNCC4)c(Cl)c3=O)cc2)cc(C(=O)OC)c1`, for which the results for the growth inhibition in assay [1] and in assay [4] were 90% (active) and 96% (active), respectively. Also, the inhibition in assay [2] is -3%; in assay [3] it was 3%. Further, the outcome in assay [5], in assay [6], in assay [7] and in assay [8] was inactive.
As to `N#Cc1ccc(C(=O)Nc2ccc(Cl)c(N3CCN(CCc4ccccc4)CC3)c2)cc1`, the growth inhibition was 35% in assay [1] and 90% (active) in assay [4]. Also, the inhibition in assay [2] and in assay [3] was 5% each time. In addition, the result in assay [5], in assay [6], in assay [7] and in assay [8] was inactive.
For the compound `Cc1cc(N[C@@H](CC(C)C)C(=O)NCc2cccc(F)c2)nc(NCCc2ccccc2)n1`, the growth inhibition in assay [1] was 33%; in assay [4], 88% (active). For the same compound, the values for the inhibition in assay [2] and in assay [3] were 6% and -1%, respectively. Moreover, the result in assay [5], in assay [6], in assay [7] and in assay [8] was inactive.
With `O=C(NCCc1ccc(O)cc1)n1c2ccccc2c2ccccc21`, the growth inhibition in assay [1] was 76% (active); in assay [4] it was 83% (active). Moreover, the inhibition in assay [2] was 3%; in assay [3], -1%. Further, the outcome in assay [5], in assay [6], in assay [7] and in assay [8] was inactive.
On to `Cc1c(Cl)cccc1S(=O)(=O)Nc1ccc(CCN2CCC(N)CC2)cc1`, for which the growth inhibition in assay [1] is 4%; in assay [4], 90% (active). Also, the results for the inhibition in assay [2] and in assay [3] were 23% and 0%, respectively. The outcome in assay [5], in assay [6], in assay [7] and in assay [8] was inactive.
Take `Cc1cccc2[nH]c(-c3ccc(-c4ccc(CN5CCN(CC6CCCN(C)C6)CC5)cc4)s3)nc12` (stereo not given): the growth inhibition is 99% (active) in assay [1] and 101% (active) in assay [4]. In addition, the inhibition is 63% (active) in assay [2] and -3% in assay [3]. Besides, the result in assay [5], in assay [6], in assay [7] and in assay [8] was inactive.
For `CCN(CC)CCN(Cc1ccc(-c2ccc(C(F)(F)F)cc2)cc1)C(=O)Cn1c(CCc2cccc(F)c2F)nc(=O)c2sccc21`, the figures for the growth inhibition in assay [1] and in assay [4] were 70% (active) and 96% (active), respectively. Besides, the inhibition was 70% (active) in assay [2] and 6% in assay [3]. Also, the result in assay [5], in assay [6], in assay [7] and in assay [8] was inactive.
Consider `CC(C)(C)Nc1nc(Nc2cccc([N+](=O)[O-])c2)nc(-n2ccnc2)n1`, for which the growth inhibition in assay [1] was 41%; in assay [4] it was 98% (active). Further, the figures for the inhibition in assay [2] and in assay [3] were 10% and -9%, respectively. Moreover, the outcome in assay [5], in assay [6], in assay [7] and in assay [8] was inactive.
As for `COC(=O)COc1cc(C(=O)NCCCCN2CCC(c3ccc4c(c3OC)CCCC4)CC2)ccc1-c1ccc(Cl)cc1`, the growth inhibition in assay [1] is 21%; in assay [4], 97% (active). In addition, the inhibition was 32% in assay [2] and 2% in assay [3]. Further, the outcome in assay [5], in assay [6], in assay [7] and in assay [8] was inactive.
For the compound `CCNC[C@H]1CCCN1CCOc1ccc(-n2cnc3cc(-c4ccc(Cl)cc4)sc3c2=O)cc1OC`, the growth inhibition was 39% in assay [1] and 97% (active) in assay [4]. The figures for the inhibition in assay [2] and in assay [3] were 53% (active) and -11%, respectively. Besides, the outcome in assay [5], in assay [6], in assay [7] and in assay [8] was inactive.
`O=C(c1cccc(-c2noc(C(F)(F)F)n2)c1)N1CCN(c2nsc3ccccc23)CC1`: the growth inhibition in assay [1] is 81% (active); in assay [4] it was 90% (active). The inhibition is 18% in assay [2] and -2% in assay [3]. The result in assay [5], in assay [6], in assay [7] and in assay [8] was inactive.
Regarding `COc1cc(Nc2ncc3c(C)nc(-c4cccc(Nc5ccc(CN6CCS(=O)(=O)CC6)cc5)c4)n3n2)cc(OC)c1OC`, the growth inhibition in assay [1] is 79% (active); in assay [4], 90% (active). Also, the inhibition in assay [2] and in assay [3] was 2% each time. Further, the outcome in assay [5], in assay [6], in assay [7] and in assay [8] was inactive.
Regarding `Cc1noc(-c2ccc(NC[C@@H](C)NC[C@H](O)c3cccc(Cl)c3)cc2)n1`, the growth inhibition in assay [1] was 84% (active); in assay [4], 97% (active). Besides, the inhibition was 11% in assay [2] and -1% in assay [3]. The result in assay [5], in assay [6], in assay [7] and in assay [8] was inactive.
Regarding `O=C(c1ccco1)c1cn(CCOc2ccccc2)c2ccccc12`, the values for the growth inhibition in assay [1] and in assay [4] were 10% and 98% (active), respectively. For the same compound, the inhibition in assay [2] is 5%; in assay [3] it was -4%. Moreover, the outcome in assay [5], in assay [6], in assay [7] and in assay [8] was inactive.
For the compound `CCC1CCCCN1S(=O)(=O)c1ccc(OC)c(N2CCN(C(=O)C(Cl)(Cl)Cl)CC2)c1` (stereo not given), the growth inhibition was 29% in assay [1] and 89% (active) in assay [4]. Further, the inhibition in assay [2] is 9%; in assay [3], 5%. Also, the outcome in assay [5], in assay [6], in assay [7] and in assay [8] was inactive.
Take `COc1ccc(-c2cc(C(=O)Nc3ccc(CCCN(C)Cc4ccc(OC)c(OC)c4)cc3)c3ccccc3n2)cc1`: the growth inhibition in assay [1] is 47%; in assay [4], 92% (active). Besides, the inhibition in assay [2] is 40%; in assay [3], -3%. Also, the outcome in assay [5], in assay [6], in assay [7] and in assay [8] was inactive.
Consider `CCCCCN1CCCCC(NS(=O)(=O)c2ccc(C(=O)Nc3ccc(C(F)(F)F)cc3)cc2)C1` (stereo not given), for which the growth inhibition in assay [1] is -4%; in assay [4], 89% (active). The inhibition was 34% in assay [2] and -2% in assay [3]. Besides, the outcome in assay [5], in assay [6], in assay [7] and in assay [8] was inactive.
As for `Cc1cc(N2CCCC2)nc(Nc2ccc(NC(=O)C(C)C)cc2)n1`, the results for the growth inhibition in assay [1] and in assay [4] were 36% and 97% (active), respectively. Moreover, the results for the inhibition in assay [2] and in assay [3] were 40% and 2%, respectively. Moreover, the outcome in assay [5], in assay [6], in assay [7] and in assay [8] was inactive.
